High-throughput results: PubChem, National Center for Advancing Translational Sciences (NCATS)
HT1080-NT tox: qHTS for induction of synthetic lethality in tumor cells producing 2HG: qHTS for the HT-1080-NT fibrosarcoma cell line. HT-1080-NT fibrosarcoma viability, CellTiter-Glo ATP luminescence, 48 h. AID 686970, 2013. Potency, µM (top dose mostly 46.1 µM), for the others: top-dose activity, negative = less viability, usual class: cytotoxic. actives 1.6% (n = 360,000);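 also: NT is the 2HG producing partner of a matched IDH1 knockdown line; 0% = DMSO-treated cells and -100% = media-only wells without cells; nearly all actives have a fitted effect of over 55% in size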
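Fibrosarcoma NT cells, 750 per well in 5% FBS RPMI, were exposed to compound for 48 hours. Viability: CellTiter-Glo luminescence.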
KB-3-1 cytotox: qHTS assay for MDR1-selective chemotherapeutics: Primary screen using the parental adenocarcinoma cell KB-3-1; KB-3-1 viability, CellTiter-Glo ATP luminescence, 72 h; Potency, µM (series often up to 46.1 µM), usual class: cytotoxic; actives 1.4% (n = 400,000); also: % is scaled to controls: 0 for no effect and ±100 for the full control effect; nearly all actives have a fitted effect of over 60% in size
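Parental KB-3-1 viability, qHTS format: 72 h compound exposure, 37 °C; CellTiter-Glo; media-only wells and DMSO plates as controls; concentration-effect fits on corrected data.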
MCF10A rereplic: A quantitative high throughput screen for small molecules that induce DNA re-replication in MCF 10a normal breast cells; Potency, µM (doses to about 46.1 µM), for inactives: at the top dose activity, positive = re-replication, most hits filed as activators; MCF 10A DNA re-replication, Hoechst nuclear intensity, 48 h; actives 2.9% (n = 350,000); AID 624296, 2012; also: % of control where 0% means no effect; nearly all actives have a fitted effect of over 50% in size
HT1080 IDH1KD tx: qHTS for induction of synthetic lethality in tumor cells producing 2HG: qHTS for the HT-1080-IDH1KD cell line | HT-1080 IDH1 knockdown viability, ATP luminescence, 48 h | Potency, µM (highest dose often 46.1 µM), inactives show at the highest dose activity, negative = toxicity, hits mostly cytotoxic | actives 2% (n = 360,000) | AID 686971, 2013;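 also: 0% = DMSO wells and -100% = cell-free medium wells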
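Cytotoxicity counter-line: IDH1KD HT-1080, 48 h, CellTiter-Glo. Curves classed by r2, magnitude and activity.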
SW480 rerep: A quantitative high throughput screen for small molecules that induce DNA re-replication in SW480 colon adenocarcinoma cells; SW480 DNA re-replication, Hoechst DNA content imaging, 48 h; Potency, µM (titrated, usually from 46.1 µM), inactives show top-dose re-replication activation, most hits filed as activators; actives 1.8% (n = 340,000); AID 624297, 2012; also: % of control where 0% means no effect; nearly all actives have a fitted effect of over 55% in size
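Per well, 250 cells were exposed to pinned compound for 48 hr. Nuclear DNA was visualised with Hoechst (40 min, 37 C) and total object intensity recorded by fluorescence scanning.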
KB-V1 cytotox: qHTS assay for MDR1-selective chemotherapeutics: Primary screen using the drug-selected MDR subline cells KB-V1; KB-V1 MDR cells viability, CellTiter-Glo, 72 h; Potency, µM (doses to about 46.1 µM), actives largely listed as cytotoxic; actives 3.4% (n = 400,000); also: % is scaled to controls: 0 for no effect and ±100 for the full control effect; nearly all actives have a fitted effect of over 60% in size
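Cytotoxicity via CellTiter-Glo luminescence after 72 h compound exposure at 37 degrees C. Cells: drug-selected KB-V1 line, DMEM phenol-red free plus 10% FBS. Compounds tested at multiple concentrations; normalized data fitted to concentration-effect curves.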
Active calls of the source: *; i = inactive; ? = inconclusive; · = not tested or not shown; [ ] = remark or other dose. Shown are actives, neighbours in structure and some others; about 8% of the full set was active somewhere. Calls follow the shape of the dose curve; as a rule, active = well fitted curve in the direction sought with a large enough effect; inconclusive = small, poorly fitted or top-dose-only effect, or another doubt; inactive = no such curve, though single readings can be large; an effect the other way counts as inactive or inconclusive. Potency is read from the fitted curve at half-maximal effect.

SMILES	HT1080-NT tox	KB-3-1 cytotox	MCF10A rereplic	HT1080 IDH1KD tx	SW480 rerep	KB-V1 cytotox
Oc1ccc(Cl)cc1Cc1cc(Cl)ccc1O	16µM*	i	5.2µM*	23µM*	?	?
C[C@@]12CC[C@H]3[C@@H](CC[C@@H]4C[C@H]5S[C@H]5C[C@]43C)[C@H]1CC[C@H]2O	·	·	10%[20.6 µM]	·	-1%[20.6 µM]	·
CCOC(=O)C1C(=O)NC2(C)CC1c1cc(OC)ccc1O2 (configuration not stated)	0%	i	?	22%	8%	i
CCOC(=O)c1ncn2c1CN(C)C(=O)c1cc(F)ccc1-2	0%	i	3%	?	-33%	i
CCC(=NCc1ccc2c(c1)OCO2)c1c(O)n(C)c(=O)n(C)c1=O	-14%	15µM*	11%	-19%	-4%	i
COc1ccc(CCNC(=O)c2c(N)n(CCN3CCOCC3)c3nc4ccccc4nc23)cc1OC	?	i	7%	?	-2%	?
COc1cc(-c2ccc(=O)[nH]n2)ccc1OC(F)F	25%	0.46µM*	?	-9%	-3%	0.052µM*
CCC1(c2ccccc2)C(=O)NC(=O)N(C(=O)c2ccccc2)C1=O (configuration not stated)	·	·	-2%	·	0%	·
O=C(c1ccc(C(F)(F)F)cc1)C1CCCN(Cc2ccc(CO)o2)C1 (configuration not stated)	-3%	i	16%	2%	24%	18µM*
CC(C)Cc1nc2cccnc2n1C1CCNCC1	·	i	·	·	·	i
Cc1cccn2c(=O)c3cc(C(=O)N4CCC5(CC4)OCCO5)n(C)c3nc12	16µM*	3.3µM*	2.6µM*	13µM*	7.3µM*	3.7µM*
C[C@H]1CC[C@@H]2[C@@H](C)[C@H]3[C@H](C[C@H]4[C@@H]5CC=C6CC(O[C@@H]7O[C@H](CO)[C@H](O)[C@H](O[C@@H]8O[C@H](CO)[C@@H](O)[C@H](O)[C@H]8O)[C@H]7O[C@H]7O[C@@H](C)[C@H](O)[C@@H](O)[C@H]7O)CC[C@]6(C)[C@H]5CC[C@]34C)N2C1 (some centres not stated)	·	·	8%	·	?	·
O=C1/C(=C/c2ccc(N(CCCl)CCCl)cc2)Cc2ccccc21	·	i	·	·	·	i
COC(C(=O)C(O)C(C)O)C1Cc2cc3cc(OC4CC(OC5CC(O)C(OC)C(C)O5)C(OC(C)=O)C(C)O4)c(C)c(O)c3c(O)c2C(=O)C1OC1CC(OC2CC(OC3CC(C)(O)C(OC(C)=O)C(C)O3)C(O)C(C)O2)C(O)C(C)O1 (configuration not stated)	·	·	-8%	·	-4%	·
CC(C)C[C@H]1CNC(=S)N1CC1CCN(CC2CCC(C(C)(C)C)CC2)CC1 (some centres not stated)	0%	i	?	0%	2%	i
COc1ccccc1CNc1nc(NCc2ccccc2SC)c2sccc2n1	?	?	·	18µM*	·	?
COc1cc(/C=C/[N+](=O)[O-])ccc1O	?	?	?	?	?	i
COc1ccc(NC(=O)CCc2nc(C3=CCN(Cc4cccc(Cl)c4)CC3)no2)cc1OC	·	i	·	·	·	i
COc1ccc(C(=O)Nc2ccccc2-c2nnn(CC(=O)Nc3ccc4c(c3)OCCO4)n2)cc1	-1%	i	16µM*	2%	4%	?
